An excerpt weighted towards active compounds, which were near 2.9% of everything screened.
Glyco luc inh – N-linked glycosylation inhibition; D54 ERlucT glycosylation luciferase reporter, 24 h; percent of 100 nM tunicamycin response; reporter increase, % at 12.5 µM; 360,000 tested, 0.23% active; AID 588692;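 active means mean luciferase reporter signal, scaled so untreated is 0 and the glycosylation-blocking control 100, at or above a set limit in every replicate; inconclusive means mean reaches the limit but not every replicate does; inactive means mean below the limit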;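 further: luciferase carries N-glycosylation sites so blocking glycosylation raises the light; 0% = median of neutral control wells and 100% = median of 100 nM tunicamycin wells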
Vif imaging – blocks HIV Vif function. inhibition, % at 7.49 µM. 340,000 tested, 0.35% active. HEK293T cells, Vif self-association by quenched fluorescence, imaging, 24 h; in the data active means inhibition above about 50%, passing the limit was not always enough; inconclusive means no clear call, values can overlap the other calls; inactive means below about 31%
MITF TRPM1 HTS – MITF TRPM1 promoter activation in melanoma cells; 300,000 tested, 0.75% active; activation, % at 12.5 µM; SK-MEL-5 TRPM1-promoter luciferase, 24 h; % of positive control, neutral wells = 0;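 active means mean activation of at least 80% with every replicate also reaching 80%; inconclusive means mean reaches 80% but some replicate falls short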;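 further: 0% = neutral control wells and 100% = parthenolide positive control wells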
esBAF inh – inhibitors of esBAF chromatin remodeling in mouse ES cells; 350,000 tested, 2% active; reporter increase, % at 12.5 µM; Bmi1-luciferase knock-in reporter, 24 h; 100% = twice the neutral-well signal; AID 602393; in the data active means activation above about 40%; inconclusive means no clear call, values can overlap the other calls;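 further: 0% = median of the plate's neutral control wells and 100% = double that signal; a rise in the Bmi1 reporter signal indicates esBAF inhibition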
Wnt bcat act – activators of Wnt/beta-catenin signaling; activation, % at 9.35 µM; 300,000 tested, 1.2% active; Wnt/beta-catenin reporter cell assay, activator, plate reader; AID 743398; in the data active means activation above about 30%, passing the limit was not always enough; inconclusive means no clear call, values can overlap the other calls;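 further: 0% = neutral control wells and 100% = positive control wells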
PvdQ acylase – P. aeruginosa PvdQ acylase inhibition. inhibition, % at 10 µM. AID 488965. purified PvdQ acylase, fluorescence plate reader. 340,000 tested, 0.063% active; in the data active means inhibition above about 30%, passing the limit was not always enough; inconclusive means no clear call, values can overlap the other calls;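 further: 0% = vehicle neutral wells and 100% = reference inhibitor wells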
* = called active by the depositor; ? = inconclusive; / = no result given; + = active, no number.

SMILES | Glyco luc inh | Vif imaging | MITF TRPM1 HTS | esBAF inh | Wnt bcat act | PvdQ acylase
CCOC(=O)C1(Cc2cccc(F)c2)CCN(C(=O)C2CCCO2)CC1 (stereo unspecified) | 1.8 | 51.4* | 11.8 | -3.4 | 7.8 | -12.0
Fc1ccccc1NC(=S)N/N=C/c1ccccc1Br | 0.7 | -8.9 | / | 60.4* | / | -9.5
Cc1onc(-c2ccccc2)c1C(=O)NC1CCCCC1C (stereo unspecified) | 0.4 | / | / | -25.9 | -0.9 | /
O=C(C[C@H]1CC[C@@H]2[C@H](COC[C@@H](O)CN2S(=O)(=O)c2cccc(Cl)c2)O1)NC1CCC1 | / | / | / | -1.5 | / | /
CN1CCCC1CCNc1ccc2sc3ccccc3c(=O)c2c1 (stereo unspecified) | -3.7 | / | 108.3* | -1.8 | 9.9 | 8.6
CC(=O)N(C)C[C@@H]1Oc2cc(C#Cc3ccncc3)ccc2S(=O)(=O)N([C@H](C)CO)C[C@@H]1C | / | / | / | 1.1 | / | /
CN(C)c1ccccc1-c1csc(N2CCC(C(N)=O)CC2)n1 | -0.5 | -3.3 | 96.6* | 70.1* | 16.9 | -12.6
Cc1cccc(C(=O)N[C@H](C(=O)Nc2nc3ccccc3[nH]2)C(C)C)c1 | 8.8 | 78.5* | -39.0 | / | -15.9 | -8.7
c1ccc(CSc2ccc(-c3ccc4c(c3)OCO4)nn2)cc1 | 1.1 | 1.9 | 89.5* | / | 34.7* | 9.1
CCOC(=O)C1=C(C)N(CCCC(=O)O)C(=O)NC1c1ccccc1 (stereo unspecified) | 0.1 | -3.8 | -2.3 | -2.6 | -1.1 | 1.4
CO[C@H]1CN(C)C(=O)c2cc(NC(=O)C3CC3)ccc2OC[C@@H](C)N(CC2CC2)C[C@@H]1C | / | / | / | 1.5 | / | /
O=C(Nc1ccc(-c2cnco2)cc1)c1ccccc1 | 0.1 | -2.4 | 85.9* | / | 21.5 | -8.8
COc1ccc2cc(C(N)=O)c(=Nc3ccccc3)oc2c1 | -14.3 | -18.2 | 102.3* | / | ? | 3.3
O=[N+]([O-])c1ccccc1C=NNc1ccccc1 | -8.1 | -4.5 | 26.9 | 91.5* | 35.4* | -6.1
C[C@H](CO)N1C[C@H](C)[C@H](CN(C)C(=O)c2cccnc2)Oc2ncc(-c3ccc(C#N)cc3)cc2C1=O | / | / | / | 1.5 | / | /
O=c1oc(CCCO)cc2ccc(Br)cc12 | 0.1 | -18.2 | 7.8 | 2.9 | -0.7 | -3.6
CN(C)C(=O)c1ccc(-c2cccc(-c3nc(C(=O)NC4CCCC4)cc4c3[C@H](CCO)N([S@@](=O)C(C)(C)C)C4)c2)cc1 | / | / | / | 5.7 | / | /
COc1ccc(C(=O)Cc2ccc3c(c2)OCO3)c(O)c1 | -7.4 | -1.9 | 76.6 | / | 37.4* | -10.4
O=C(Nc1ccc(N=Nc2ccccc2)cc1)c1ccccc1Cl | -7.5 | -2.6 | 120.7* | / | / | 0.4
CCOc1ccc(C(=O)Nc2cccc(C)n2)cc1 | -11.7 | 19.5 | / | -32.0 | -3.1 | 51.2*
CC=Cc1ccc2n(c1=O)C[C@@H]1[C@@H](CO)[C@H](C(=O)NCC(F)(F)F)N(CC)[C@H]21 (mixture of isomers) | / | / | / | 4.7 | / | /
O=C(Nc1ccc2c(c1)OCO2)c1cccs1 | -2.6 | 5.2 | 38.9 | ? | / | -13.6
CC(C)NC(=O)N(C)C[C@@H]1Oc2ncc(-c3ccccc3F)cc2C(=O)N([C@H](C)CO)C[C@@H]1C | / | / | / | 7.3 | / | /
C[C@H](CO)N1C[C@H](C)[C@@H](CN(C)C(=O)C2CCOCC2)Oc2ncc(C#CC(C)(C)O)cc2C1=O | / | / | / | 0.7 | / | /
COc1ccc(S(=O)(=O)Nc2ccc3c(c2)C(=O)N([C@H](C)CO)C[C@H](C)[C@H](CN(C)Cc2ccncc2)OCCCC[C@H](C)O3)cc1 | / | / | / | 2.7 | / | /
SMILES | Glyco luc inh | Vif imaging | MITF TRPM1 HTS | esBAF inh | Wnt bcat act | PvdQ acylase
Cc1csc(NC(=O)c2ccccc2)n1 | -4.2 | 15.4 | / | 37.4 | 13.5 | 0.3
CC(=O)N(C)C[C@@H]1Oc2cc(-c3cccc(F)c3)ccc2S(=O)(=O)N([C@@H](C)CO)C[C@H]1C | / | / | / | -3.6 | / | /
COC(=O)Cc1ccc(NC(=O)c2cccs2)cc1 | -2.2 | / | 67.5 | 48.8* | 17.7 | -12.3
Cc1cccc(OCCNc2ccc(C(F)(F)F)cc2[N+](=O)[O-])c1 | 1.7 | -4.2 | 90.3* | / | / | -1.0
Cn1c(SCc2ccccc2)nnc1-c1ccc2c(c1)OCO2 | 7.3 | -7.5 | 10.8 | 51.7* | -4.7 | -8.9
O=C(N/N=C/c1cccs1)c1ccc2ccccc2c1 | 14.3 | 0.9 | 27.7 | 76.6* | 11.6 | -9.1
Cc1ccc(S(=O)(=O)N[C@@H]2C=C[C@H](CC(=O)NCc3ccncn3)O[C@@H]2CO)cc1 | / | / | / | -5.3 | / | /
COc1cc(/C=N/NC(=O)CC2(C)OCCCO2)ccc1OCc1ccccc1 | -1.8 | 24.1 | -1.4 | 42.4* | / | 3.7
CO[C@@H]1CN(C)C(=O)c2ccc(NS(=O)(=O)c3cn(C)cn3)cc2OC[C@H](C)N(Cc2cccc(F)c2)C[C@@H]1C | / | / | / | 0.8 | / | /
O=C(Nc1ccccc1)OCCN1CCN(Cc2ccccc2)CCC1=O | 0.2 | 1.7 | 10.9 | -14.6 | -3.3 | -7.8
CC(=O)C1=C(C)NC(SCC(=O)c2cc(Cl)ccc2Cl)=C(C#N)C1c1ccco1 (stereo unspecified) | -3.4 | 5.0 | -8.0 | / | -2.1 | 9.5
COc1ccc(-n2cc3ccc([N+](=O)[O-])cc3n2)cc1 | -12.0 | -3.5 | 23.2 | / | 41.3* | -5.5
Cc1cc(-c2nc3ccccc3c(=O)o2)ccc1[N+](=O)[O-] | 0.4 | -2.2 | 11.4 | 32.6 | 39.4* | -12.3
CN(C)/C=N/c1nc(-c2ccc3c(c2)OCO3)cs1 | -2.2 | 5.5 | 76.1 | 22.2 | 70.9* | -6.1
c1cc2c(cc1CNc1ccc(N3CCOCC3)cc1)OCO2 | 1.2 | -3.0 | 74.6 | 68.8* | 7.7 | -13.7
CCCCSc1nnc(CCC)n1N | 1.5 | -17.7 | / | -2.2 | / | 1.2
CCCN(C)C[C@H]1Oc2ncc(-c3cccc(C(=O)N(C)C)c3)cc2C(=O)N([C@H](C)CO)C[C@@H]1C | / | / | / | -0.3 | / | /
Cc1ccc(C(=O)Nc2ccc3c(c2)CCC3)cc1S(=O)(=O)N1CCOCC1 | -1.7 | -3.6 | 25.7 | 62.4* | ? | -8.3
C[C@H]1CN([C@@H](C)CO)C(=O)c2cccc(NC(=O)c3nc4ccccc4s3)c2O[C@H]1CN(C)S(C)(=O)=O | / | / | / | -1.4 | / | /
CCCCOC(=O)Nc1ccc(C)c(Cl)c1 | -3.5 | 3.7 | 60.2 | 56.8* | -3.3 | -4.3
CN1/C(=C\C=C(C#N)C#N)C(C)(C)c2ccccc21 | 2.1 | 118.9* | 5.6 | -5.7 | -35.9 | 14.3
O=C(/C=C/c1ccc(Br)cc1)c1ccco1 | 8.4 | -2.4 | 5.4 | / | 1.7 | 56.0*
C[C@H](CO)N1C[C@H](C)[C@@H](CN(C)C(=O)NC2CCCCC2)Oc2c(NC(=O)C3CCOCC3)cccc2C1=O | / | / | / | 0.4 | / | /
